In a collection of fitness landscapes (doi:10.1126/science.1257360) one finds enrichment ratio data, which are given here for 195 variants.

The full ranking holds about 140,000 sequences; the median of “enrichment ratio after two sorts for PhoP signalling” is about 0, and the highest 2% start at about 11. This is one part of a sample in which the highest values are shown more often than they occur. Some results are limits rather than exact numbers.

To fix the notation:
B1: PhoQ; a variant is named by its letters at X, in order, P23837 (parent)
chain: MKKLLRLFFPLSLRVRFLLATAAVVLVLSLAYGMVALIGYSVSFDKTTFRLLRGESNLFYTLAKWENNKLHVELPENIDKQSPTMTLIYDENGQLLWAQRDVPWLMKMIQPDWLKSNGFHEIEADVNDTSLLLSGDHSIQQQLQEVREDDDDAEMTHSVAVNVYPATSRMPKLTIVVVDTIPVELKSSYMVWSWFIYVLSANLLLVIPLLWVAAWWSLRPIEALAKEVRELEEHNRELLNPATTRELTSLVRNLNRLLKSERERYDKYRTTLTDLTHSLKTPLXXLQXXLRSLRSEKMSVSDAEPVMLEQISRISQQIGYYLHRASMRGGTLLSRELHPVAPLLDNLTSALNKVYQRKGVNISLDISPEISFVGEQNDFVEVMGNVLDNACKYCLEFVEISARQTDEHLYIVVEDDGPGIPLSKREVIFDRGQRVDTLRPGQGVGLAVAREITEQYEGKIVAGESMLGGARMEVIFGRQHSAPKDE

In the test the parent is B1. Description: enrichment ratio after two sorts for PhoP signalling (ratio (wild type AVST 3.29)); higher = more functional. The conditions noted are these: with PhoP (E. coli).
In the case of VSWM, the enrichment ratio was 2.15.
With VFTM, the enrichment ratio is ≤ 0.25.
In the case of NSTM it was ≤ 0.25; in that of KCTM, ≤ 0.25.
In the case of VSTM it was 14.3; in that of VCTM, 23.
For EPCV the value was ≤ 0.25; for PQFI, ≤ 0.25.
For IWAV, the enrichment ratio is ≤ 0.25.
In the case of PCTF it was ≤ 0.25; in that of RWFD, ≤ 0.25.
For AILQ the value was 13.6; for ASLR, 3.29.
For the variant ASTA, the enrichment ratio is 9.73.
For ASLQ the value was 11.8; for KCLQ, ≤ 0.25; for LQLQ, ≤ 0.25.
For PLLQ the value was ≤ 0.25; for VHLQ, ≤ 0.25.
In the case of ACLR it was 8.18; in that of ALLQ, 14.7.
For the variant ADLQ, the enrichment ratio came to 3.02.
As for ACLQ, the enrichment ratio was 11.6.
In the case of FDLT, the enrichment ratio is ≤ 0.25.
In the case of DGHY it was ≤ 0.25.
In the case of FIKM it was ≤ 0.25; in that of HWCE, ≤ 0.25; in that of SDKP, ≤ 0.25.
For YSIR the value was ≤ 0.25; for WSFS, ≤ 0.25.
As for KRRI, the enrichment ratio is ≤ 0.25.
In the case of SLHA it was ≤ 0.25; in that of IGLE, ≤ 0.25; in that of TPMA, ≤ 0.25.
For KSGA the value was ≤ 0.25; for ELRR, ≤ 0.25.
For FQKN the value was ≤ 0.25; for CNES, ≤ 0.25; for IDKS, ≤ 0.25.
TVPS: the enrichment ratio is ≤ 0.25.
In the case of GGLQ it was 3.13; in that of AYLQ, 0.526; in that of ATLQ, 11.5.
On to MFLQ, for which the enrichment ratio was ≤ 0.25.
For TGLQ the value was 9.97; for AQLQ, 5.87.
In the case of TKLQ it was 6.41; in that of AGLQ, 13.5; in that of AKLQ, 41.4.
For MGLR the value was ≤ 0.25; for MGLQ, 16.
HKLQ: the enrichment ratio is ≤ 0.25.
NIMF: the enrichment ratio was ≤ 0.25.
For YKKL the value was ≤ 0.25.
In the case of ESDI it was ≤ 0.25; in that of PSMS, ≤ 0.25; in that of WGKP, ≤ 0.25.
In the case of QAMN it was ≤ 0.25; in that of SCTY, 15.6; in that of LSTY, ≤ 0.25.
For the variant KCTY, the enrichment ratio is ≤ 0.25.
For HVTY the value was ≤ 0.25.
As for VCTY, the enrichment ratio is ≤ 0.25.
In the case of TCTY it was 14.7; in that of DNQA, ≤ 0.25; in that of WMWR, ≤ 0.25.
For GEYP the value was ≤ 0.25; for DMMD, ≤ 0.25; for ACMF, 14.4.
For ACGF the value was 6.85; for ACMT, 10.1; for ACGA, ≤ 0.25.
Consider ACMA, for which the enrichment ratio stood at 34.1.
In the case of ACMG it was 14.3; in that of ACVG, 4.01.
In the case of ACVA it was 3.46; in that of ACMW, ≤ 0.25.
For the variant ACMR, the enrichment ratio amounted to 1.61.
For ACMK the value was 17.8; for ACWF, ≤ 0.25; for PYWL, ≤ 0.25.
For DKNN the value was ≤ 0.25.
In the case of FTRE it was ≤ 0.25; in that of QRLI, ≤ 0.25.
As to FFKH, the enrichment ratio was ≤ 0.25.
For NCDG the value was ≤ 0.25; for QIFY, ≤ 0.25.
In the case of VWPM it was ≤ 0.25; in that of ACGG, 4.87.
For ACVC the value was 1.02.
For ACMS, the enrichment ratio stood at 8.75.
In the case of ACWQ it was ≤ 0.25; in that of ACIG, 12.3.
In the case of ACMV it was 7.12; in that of ACMQ, 31.7; in that of ACMI, 21.
In the case of WGDV it was ≤ 0.25.
Consider VHHQ, for which the enrichment ratio is ≤ 0.25.
On to TTPE, for which the enrichment ratio was ≤ 0.25.
For MDFT the value was ≤ 0.25; for RPHC, ≤ 0.25; for NELR, ≤ 0.25.
For MQVH the value was 2.29; for TPTT, ≤ 0.25; for SQCE, 24.1.
For SLQI the value was 5.02; for SNAY, 14.8; for SNCE, ≤ 0.25.
Take DNQN: the enrichment ratio was ≤ 0.25.
In the case of NQCE, the enrichment ratio was ≤ 0.25.
For DMQI, the enrichment ratio was ≤ 0.25.
In the case of SPAY it was ≤ 0.25.
For DNQI the value was 22.9; for SQQI, 2.33.
For SNYI the value was 0.257; for SNQI, 12.5.
REHF: the enrichment ratio is ≤ 0.25.
In the case of APRY, the enrichment ratio was ≤ 0.25.
As for WCFP, the enrichment ratio was ≤ 0.25.
For VRKW the value was ≤ 0.25; for HDVL, ≤ 0.25; for SLKT, ≤ 0.25.
In the case of PVHR it was ≤ 0.25; in that of GYTV, ≤ 0.25; in that of YWVH, ≤ 0.25.
For HHYP the value was ≤ 0.25; for SQCA, 8.55.
Consider SQTH, for which the enrichment ratio is 3.03.
In the case of SNCI it was 21.8.
In the case of SNHI it was ≤ 0.25; in that of SNDH, ≤ 0.25.
In the case of SRSA it was ≤ 0.25; in that of SQCI, 15.6; in that of SQSA, 3.01.
Take SNSA: the enrichment ratio is 13.1.
With SNHF, the enrichment ratio is ≤ 0.25.
For SNCA, the enrichment ratio was determined as 16.8.
In the case of SQCK it was 9.83; in that of DNPA, ≤ 0.25.
In the case of ILGQ, the enrichment ratio is ≤ 0.25.
In the case of SFVQ it was ≤ 0.25.
Regarding YVYP, the enrichment ratio was ≤ 0.25.
As for FFCP, the enrichment ratio is ≤ 0.25.
For LDYA the value was ≤ 0.25; for SSGD, ≤ 0.25; for SICE, 1.33.
In the case of SQTM it was 6.18; in that of SSTM, 21.4; in that of SSWM, 6.76.
For SSPM the value was 0.954.
On to SICI, for which the enrichment ratio came to 21.
In the case of SITW it was 4; in that of SICV, 16.6; in that of SILH, 3.1.
In the case of SSGM, the enrichment ratio was 13.4.
Take KYCV: the enrichment ratio is ≤ 0.25.
In the case of DMMP it was ≤ 0.25; in that of NRRM, ≤ 0.25.
In the case of YLRW it was ≤ 0.25; in that of TKFH, ≤ 0.25.
For LSNL the value was ≤ 0.25; for EACR, ≤ 0.25; for HEFW, ≤ 0.25.
In the case of LKYV, the enrichment ratio was ≤ 0.25.
Regarding SICA, the enrichment ratio stood at 8.12.
In the case of KSVM it was ≤ 0.25; in that of SIAM, 20.8; in that of KYAM, ≤ 0.25.
With SLTM, the enrichment ratio worked out at 12.5.
With KYCS, the enrichment ratio was ≤ 0.25.
For TSVM the value was 3.12.
For the variant WLTM, the enrichment ratio was ≤ 0.25.
As for SIMD, the enrichment ratio amounted to 4.7.
PLTM: the enrichment ratio is ≤ 0.25.
For SSVM, the enrichment ratio was found to be 17.6.
For SICS the value was 16.9; for DEHQ, ≤ 0.25; for SHVQ, ≤ 0.25.
For KNSF the value was ≤ 0.25; for EDWM, ≤ 0.25.
In the case of PVLM it was ≤ 0.25; in that of TLTM, 19; in that of FICM, 12.9.
As for WICG, the enrichment ratio is ≤ 0.25.
Turning to SIGM, the enrichment ratio was found to be 9.86.
With LLTM, the enrichment ratio was ≤ 0.25.
In the case of FIGM it was ≤ 0.25; in that of KYCG, ≤ 0.25.
For SICK the value was 14.6; for SICG, 22.
FICK: the enrichment ratio was ≤ 0.25.
For VLTM the value was ≤ 0.25; for SIWM, ≤ 0.25.
In the case of NHYV it was ≤ 0.25; in that of EHWN, ≤ 0.25.
